Laboratory results: PubChem BioAssay AID492972 (The Scripps Research Institute Molecular Screening Center, 2010)
Out of some 340,000 compounds screened, about 930 (0.27%) were called active. The list comes from a sample in which actives are over-represented; it also holds similar structures and randomly drawn compounds. A number with no mark means an inactive call.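 Rule for the calls: active = inhibition above the screen-wide average of all tested compounds plus 3 SD (cut at about 25% in these data); inactive = the rest.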

Biological target: Platelet-activating factor acetylhydrolase IB subunit alpha1 (Homo sapiens) (UniProt Q15102)
Test: PAFAH1B3 enzyme inhibitors, primary screen, biochemical, fluorescence polarization, human (AID 492972);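 note: 0% = enzyme with DMSO only and 100% = wells lacking PAFAH1B3 protein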
Conditions: recombinant PAFAH1B3, FP-rhodamine probe, at 3.39 µM, active compounds read high

Sequence of Platelet-activating factor acetylhydrolase IB subunit alpha1 (Homo sapiens) (Q15102 whole entry, looked up): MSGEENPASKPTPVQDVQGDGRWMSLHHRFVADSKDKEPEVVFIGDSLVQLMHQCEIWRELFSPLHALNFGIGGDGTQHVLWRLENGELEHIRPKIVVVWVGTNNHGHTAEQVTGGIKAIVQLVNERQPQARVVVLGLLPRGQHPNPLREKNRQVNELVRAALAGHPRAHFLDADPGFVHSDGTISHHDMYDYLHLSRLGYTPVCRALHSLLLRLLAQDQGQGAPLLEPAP

Question: How did the inhibition turn out when `CN1CCN(/N=C2/C(=O)Nc3ccc([N+](=O)[O-])cc32)CC1` was run?
Answer: 1.85%

Question: How did the inhibition turn out when `COc1ccccc1NS(=O)(=O)N(C)C` was run?
Answer: -5.67%

Question: `NC(=O)[C@H]1CC2(CC(c3cccc(NC(=O)[C@H]4CCC(=O)N4)c3)=NO2)CN1C(=O)c1ccccc1C(=O)c1ccccc1` (some centres not stated) was tested. Which inhibition did it give?
Answer: -3.78%

Question: With `CC1=Nn2c(nnc2-c2ccccc2)SC1` as the compound, how does the inhibition read?
Answer: 6.68%

Question: With `CN1CCN(C(=O)c2cnn(-c3ccccc3)c2NC(=O)c2ccc([N+](=O)[O-])cc2)CC1` as the compound, how does the inhibition read?
Answer: 6.79%

Question: `COCCNC(=O)Nc1ccc2nc(-c3ccco3)c(-c3ccco3)nc2c1` was tested. Which inhibition did it give?
Answer: 26.5% (active)

Question: Which inhibition does the source give for `COC(=O)C1=C(C)NC2=C(C(=O)c3ccccc32)C1c1ccc(-c2ccc(C(=O)O)cc2)o1` (configuration not stated) here?
Answer: 46.5% (active)

Question: For `O=c1[nH]cccc1-c1nc2ccccc2n1Cc1ccc(Cl)cc1`, which inhibition is on record?
Answer: 6.48%

Question: Which inhibition does the source give for `Cc1cccnc1CCNC(=O)C1CCC(=O)N(Cc2cccc(F)c2)C1` (configuration not stated) here?
Answer: 2.19%

Question: With `COC(=O)Cc1ccc(N(Cc2ccccc2F)S(=O)(=O)c2ccc(Br)cc2)cc1` as the compound, how does the inhibition read?
Answer: 8.61%

Question: How did the inhibition turn out when `COC(=O)c1ccccc1NC(=O)CSc1n[nH]c(-c2ccncc2)n1` was run?
Answer: -3.63%

Question: Which inhibition does the source give for `Cn1cccc1/C=N/NC(=O)c1ccc(OC(F)(F)C(F)F)cc1` here?
Answer: 4.01%

Question: Which inhibition does the source give for `CCOC(=O)c1ccc(-c2ccc(C(=O)Nc3cccnc3)o2)cc1` here?
Answer: -6.74%

Question: For `COC(=O)CNC(=O)C(CCSC)NC(C)=O` (configuration not stated), which inhibition is on record?
Answer: -4.04%

Question: How did the inhibition turn out when `CCC(C)N1C(=S)SC(C)(C)C1N(O)C(=O)NC1CCCCC1` (configuration not stated) was run?
Answer: 3.27%

Question: `CCN(CC)S(=O)(=O)N1CCC(C(=O)NC(C)CCc2ccccc2)CC1` (configuration not stated) was tested. Which inhibition did it give?
Answer: 9.79%

Question: Which inhibition does the source give for `COc1ccccc1C(=O)N(Cc1ccc(C)o1)C1CCS(=O)(=O)C1` (configuration not stated) here?
Answer: 4.66%

Question: With `CN1C(c2ccc(F)cc2)=CS/C1=C(/C#N)c1nnc2n1-c1ccccc1SC2` as the compound, how does the inhibition read?
Answer: 25.7% (active)

Question: How did the inhibition turn out when `CCOC(=O)C1=C(CN2CCc3ccccc32)NC(=O)NC1c1cc(C)ccc1C` (configuration not stated) was run?
Answer: 0.4%

Question: With `O=C(CN1CCN(C(=O)c2ccco2)CC1)Nc1ccc(Cl)c(C(F)(F)F)c1` as the compound, how does the inhibition read?
Answer: 8.31%

Question: How did the inhibition turn out when `Cc1ccc(C)c2[nH]c(=O)c(CCNC(=O)CC(C)C)cc12` was run?
Answer: 13.2%

Question: Which inhibition does the source give for `O=C(NN=Cc1ccccc1O)NN=Cc1ccccc1O` here?
Answer: 7.65%

Question: For `Cc1c(C(=O)O)nnn1-c1nonc1N`, which inhibition is on record?
Answer: 3.33%

Question: `CCCc1nc(N)nc2c1C(=O)CC(C)(C)C2` was tested. Which inhibition did it give?
Answer: 3.91%

Question: With `Clc1ccc(C=NC23CN4CN(CN(C4)C2)C3)cc1` as the compound, how does the inhibition read?
Answer: 0.87%

Question: How did the inhibition turn out when `CCOC(=O)c1[nH]c2ccccc2c1N=C(C)N(CC)CC` was run?
Answer: 9.46%

Question: For `Cc1nc(CNS(=O)(=O)c2ccc(Oc3ccccc3)cc2)cs1`, which inhibition is on record?
Answer: 13.7%

Question: Which inhibition does the source give for `CCOC(=O)[C@H]1[C@H]2COc3ccc(Br)cc3[C@@H]2N2C(=O)CN(C)C(=O)[C@@]12C` here?
Answer: 2.41%

Question: With `N#C/C=C1\Sc2ccccc2C(=O)N1CC(=O)N1CCN(S(=O)(=O)c2ccccc2)CC1` as the compound, how does the inhibition read?
Answer: 5.99%

Question: Which inhibition does the source give for `CSCCC(NC(=O)COc1ccccc1)C(=O)Nc1ccc(C)cc1` (configuration not stated) here?
Answer: 3.02%

Question: `COc1cc2c(C(=O)N(C)c3cc(Cl)ccc3OC)cn(C)c(=O)c2cc1OC` was tested. Which inhibition did it give?
Answer: 6.3%

Question: `Cc1cccc(N=C2NC(=O)/C(=C/c3cn(C)c4ccccc34)S2)c1` was tested. Which inhibition did it give?
Answer: 31.3% (active)

Question: Which inhibition does the source give for `O=C(COc1ccc(S(=O)(=O)NCc2ccccc2)cc1)N1CCOCC1` here?
Answer: -1.1%

Question: With `C/C(=N\Nc1ccc(Cl)nn1)c1ccccc1O` as the compound, how does the inhibition read?
Answer: 4.6%

Question: Which inhibition does the source give for `O=C1C(Cl)=C(Oc2ccccc2)C(=O)c2ccccc21` here?
Answer: 37.3% (active)

Question: Which inhibition does the source give for `Cc1ccc(C)c(NC(=O)NNC(=O)c2ccc3ccccc3c2O)c1` here?
Answer: 39.8% (active)

Question: `CC(=O)OC1CCC2(C)C(=CCC3C4CC(=O)N(O)C(=O)C4(C)CCC32)C1` (configuration not stated) was tested. Which inhibition did it give?
Answer: 1.29%

Question: How did the inhibition turn out when `CC(C)C(C(=O)NC1CCCCC1)N(CC1CCCO1)C(=O)CNS(=O)(=O)c1ccc(F)cc1` (configuration not stated) was run?
Answer: 3.67%

Question: How did the inhibition turn out when `N#CC(Cc1cc2ccccc2n1S(=O)(=O)c1ccccc1)OCc1ccccc1` (configuration not stated) was run?
Answer: 4.5%

Question: For `O=C(Cn1nc([N+](=O)[O-])nc1Br)NC1CCCCC1`, which inhibition is on record?
Answer: 11%

Question: How did the inhibition turn out when `CCCN(CCC)C(=O)C1c2ccccc2Oc2ccccc21` was run?
Answer: 27.8% (active)

Question: Which inhibition does the source give for `c1coc(-c2nc3nc4ccccc4n3nc2-c2ccco2)c1` here?
Answer: 41.5% (active)

Question: With `CCN1CCc2nc(NC(=O)c3cc(F)c(F)cc3Cl)sc2C1` as the compound, how does the inhibition read?
Answer: 1.2%

Question: With `COc1ccc(-c2cc3n(n2)CCc2nc4ccccc4n2-3)cc1` as the compound, how does the inhibition read?
Answer: 1.18%

Question: With `CN(C(=O)c1cccc(NC(=O)Cc2cccc(NC(=O)C3CCCN(C(=O)C4CC4)C3)c2)c1)C1CCC1` (configuration not stated) as the compound, how does the inhibition read?
Answer: 1.82%

Question: With `CCC(C)NC(=O)CN(C1CCCCC1)S(C)(=O)=O` (configuration not stated) as the compound, how does the inhibition read?
Answer: -2.01%

Question: `CN(N)c1nc(N2CCCC2)nc(N2CCCC2)n1` was tested. Which inhibition did it give?
Answer: -3.46%

Question: `COC(=O)C1=C[C@@H](C(=O)OC)[C@@H]2C3=C(C(=O)[C@]2(C)NC(=O)c2ccccc2)[C@H](C)n2c(=O)n(C)c(=O)n2[C@@H]3C1` was tested. Which inhibition did it give?
Answer: 4.02%

Question: Which inhibition does the source give for `CC(=O)c1c(C)[nH]c(C(=O)N2CCN(S(=O)(=O)c3ccc(F)c(F)c3)CC2)c1C` here?
Answer: 0.06%

Question: `CCOC(=O)CCCNC(=O)COC(=O)c1cc(Br)c(Br)s1` was tested. Which inhibition did it give?
Answer: -2.8%

Question: Which inhibition does the source give for `O=C(Nc1ccc(OC(F)(F)F)cc1)c1ccc2c(c1)no[n+]2[O-]` here?
Answer: 51.2% (active)

Question: For `CC(NC(=O)COc1cccnc1[N+](=O)[O-])c1ccc(Cl)cc1Cl` (configuration not stated), which inhibition is on record?
Answer: 9.45%

Question: Which inhibition does the source give for `C[C@H](NC(=O)c1ccccc1Cl)C(=O)OCC(=O)N1CCN(c2ccccc2)CC1` here?
Answer: 2.77%

Question: For `CCOC(=O)CC(NC(=O)C1c2ccccc2Oc2ccccc21)c1ccc(C)cc1` (configuration not stated), which inhibition is on record?
Answer: 6.13%

Question: For `CC(C)(C)NC(=O)NC(=O)CN1CCC(Cc2ccccc2)CC1`, which inhibition is on record?
Answer: 0.05%

Question: Which inhibition does the source give for `O=C1c2cccc(OCC(=O)N3N=C(c4cccs4)CC3c3ccc(F)cc3)c2CCN1Cc1ccccc1` (configuration not stated) here?
Answer: 3.19%

Question: Which inhibition does the source give for `Cc1ccc(N=C2NC(=O)/C(=C/C=C/c3ccco3)S2)cc1C` here?
Answer: -1.25%

Question: How did the inhibition turn out when `O=C(Nc1ccc(CN2CCOCC2)cc1)c1cc(Cl)ccc1Cl` was run?
Answer: 7.42%

Question: How did the inhibition turn out when `CC(C)n1cnc2c(NCc3ccccc3)cc(OCC3CCN(C)CC3)cc21` was run?
Answer: 49.8% (active)

Question: How did the inhibition turn out when `CCCCCNC(=O)C1c2ccccc2Oc2ccccc21` was run?
Answer: -4.51%

Question: How did the inhibition turn out when `Cc1ccc(S(=O)(=O)N2CCN(C)CC2)cc1` was run?
Answer: 2.98%

Question: Which inhibition does the source give for `O=C(Nc1ccc(Br)cc1)C1CCC(=O)N1Cc1ccccc1Cl` (configuration not stated) here?
Answer: 7.1%

Question: `CN1/C(=c2/s/c(=C3/C(=O)N(c4ccccc4)NC3=Nc3ccccc3)n(C)c2=O)C(C)(C)c2ccccc21` was tested. Which inhibition did it give?
Answer: 6.84%

Question: With `CC(=O)Nc1ccc(S(=O)(=O)N2CCC(C(=O)N[C@@H](Cc3ccccc3)C(=O)O)CC2)cc1` as the compound, how does the inhibition read?
Answer: -0.21%

Question: `Cc1cc2cc3c(N)[nH]nc3nc2cc1C` was tested. Which inhibition did it give?
Answer: 5.34%

Question: For `O=C(Nc1ccccc1Cl)N1CCN(c2ccc3nncn3n2)CC1`, which inhibition is on record?
Answer: 2.34%

Question: `Cn1ncc2c(N3CCCCC3)nc(NCCCO)nc21` was tested. Which inhibition did it give?
Answer: 8.53%

Question: How did the inhibition turn out when `CCOC(=O)Cc1ncccc1C(=O)Nc1ccc(OC(F)(F)F)cc1` was run?
Answer: 4.95%

Question: With `Cc1c2cnn(CC(=O)NCc3ccccn3)c(=O)c2c(C)n1Cc1ccc(Cl)cc1` as the compound, how does the inhibition read?
Answer: 0.23%

Question: How did the inhibition turn out when `CCN(CC)CCCC(C)n1c2nc(=O)[nH]c(=O)c-2nc2cc(Cl)ccc21` (configuration not stated) was run?
Answer: 57.6% (active)

Question: With `COc1ccc(C(=O)NC(=S)N2CCCCC2c2cccnc2)cc1OC` (configuration not stated) as the compound, how does the inhibition read?
Answer: -1.07%

Question: Which inhibition does the source give for `O=C(Nc1nc(-c2ccco2)c(-c2ccco2)s1)c1ccco1` here?
Answer: 15.7%

Question: Which inhibition does the source give for `CC(c1ccco1)N(C(=O)COc1ccccc1[N+](=O)[O-])c1ccccn1` (configuration not stated) here?
Answer: 10.8%

Question: How did the inhibition turn out when `CN(C)CCN=c1cc(-c2ccccc2)oc2ccc(Cl)cc12` was run?
Answer: 5.11%

Question: `CC(C)(C)OC(=O)N1CCC(C(=O)Nc2cccc(C(=O)NCCc3ccccc3)c2)CC1` was tested. Which inhibition did it give?
Answer: -4.3%

Question: With `COc1nc(Oc2ccc(=O)n(C)n2)nc(N(C)C)n1` as the compound, how does the inhibition read?
Answer: 4.35%

Question: Which inhibition does the source give for `CC(=O)Nc1ccc(NC(=O)C2CCCN(S(=O)(=O)c3ccc(Cl)cc3)C2)cc1` (configuration not stated) here?
Answer: 4.7%

Question: For `CC/C(=N\NC(=O)c1c(C)nc2ccccn12)c1ccc(Cl)cc1`, which inhibition is on record?
Answer: 2.04%

Question: `CCOc1cccc(/C=N/N2C(=O)CSC2=S)c1O` was tested. Which inhibition did it give?
Answer: 13.7%

Question: `c1ccc(-c2c[nH]c(-c3ccccc3)c2)cc1` was tested. Which inhibition did it give?
Answer: 3.23%

Question: How did the inhibition turn out when `CC(NCC(=O)Nc1ccccc1C(=O)NC1CC1)c1ccccc1Cl` (configuration not stated) was run?
Answer: 3.15%

Question: With `COc1ccccc1C(C)NC(=O)Cc1ccsc1` (configuration not stated) as the compound, how does the inhibition read?
Answer: 4.64%

Question: `O=C1C=C(NS(=O)(=O)c2ccccc2)C(=O)c2ccccc21` was tested. Which inhibition did it give?
Answer: 13.3%

Question: `CC(C)C(=O)Nc1oc(-c2ccccc2)cc1C#N` was tested. Which inhibition did it give?
Answer: 1.75%

Question: For `COCCNC(=S)Nc1cc(S(=O)(=O)N2CCOCC2)ccc1N1CCCCC1`, which inhibition is on record?
Answer: 7.35%

Question: With `COc1ccc(C2=NS(=O)(=O)N(C)C(C(=O)N(C)Cc3ccccc3)=C2)cc1` as the compound, how does the inhibition read?
Answer: 9.43%

Question: How did the inhibition turn out when `COc1cc(NC(=O)COC(=O)c2ccc([N+](=O)[O-])s2)cc(OC)c1OC` was run?
Answer: 23.3%

Question: `CCCCNC(=O)N(O)C1N(/N=C/c2ccc(N(C)C)cc2)C(=S)SC1(C)C` (configuration not stated) was tested. Which inhibition did it give?
Answer: 40.5% (active)

Question: How did the inhibition turn out when `Cc1ccc(S(=O)(=O)NNC(=O)Nc2cccc3ccccc23)cc1` was run?
Answer: 3.24%

Question: How did the inhibition turn out when `N#Cc1ccc(S(=O)(=O)NCC(=O)OCC(=O)NCCc2ccccc2)cc1` was run?
Answer: -8.29%

Question: For `CCOC(=O)C1=C(C)c2ccccc2OC1(C)C(=O)OCC` (configuration not stated), which inhibition is on record?
Answer: 2.09%

Question: How did the inhibition turn out when `CCC(C)C(NC(=O)C1CCC(=O)N1C(=O)OCc1ccccc1)C(=O)NC(C(=O)N1CCCC1C(N)=O)C(C)CC` (configuration not stated) was run?
Answer: -7.74%
